TDP1 cell noCPT = qHTS for Inhibitors of human tyrosyl-DNA phosphodiesterase 1 (TDP1): qHTS in cells in absence of CPT. DT40 Tdp1-/- hTDP1 cells, no CPT, ATP luminescence, 48 h. Potency, µM (doses to about 46.2 µM), usual class: inhibitors. AID 686978, 2013. 420,000 compounds, 15% hits; note: nearly all actives have a fitted effect of over 55% in size
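Readout: luminescence from CellTiter-Glo after 30 min in the dark at RT. Cells: DT40 Tdp1-/- with stable hTDP1, 400/well. Exposure: compounds alone, ≥48 hr, 37 °C.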
IL-1B inflam inh = qHTS for Inhibitors of Inflammasome Signaling: IL-1-beta AlphaLISA Primary Screen | THP-1 LPS/ATP IL-1B secretion, AlphaLISA, 16 h; stronger effect = lower value | activity change, % at 57.5 µM | 360,000 compounds, 4.7% hits | AID 743279, 2014; in the data active = activity change below about -50%; inconclusive = mostly about -30% to -49%
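THP-1 cells pretreated 1 hr with compounds (up to 57.5 uM final), then stimulated with LPS (250 ng/mL final) plus ATP (1.25 mM final); secreted IL-1B measured by AlphaLISA after 16 hr, decreased signal indicating inhibition.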
DT40 TDP1 CPT = qHTS for Inhibitors of human tyrosyl-DNA phosphodiesterase 1 (TDP1): qHTS in cells in presence of CPT; Potency, µM (highest dose often 46.2 µM), hits mostly inhibitors; AID 686979, 2013; chicken DT40 Tdp1-/-;hTDP1 cells + 20 nM CPT, ATP luminescence, 48 h; 420,000 compounds, 12% hits; note: nearly all actives have a fitted effect of over 55% in size
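Chicken DT40 Tdp1-/- cells complemented with human TDP1, 400 cells/well, exposed to compounds plus 20 nM camptothecin for at least 48 h at 37 C; viability read as ATP content by CellTiter-Glo luminescence.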
HT1080 IDH1KD tx = qHTS for induction of synthetic lethality in tumor cells producing 2HG: qHTS for the HT-1080-IDH1KD cell line | HT-1080 IDH1 knockdown viability, ATP luminescence, 48 h | Potency, µM (doses to about 46.1 µM), actives largely listed as cytotoxic | 360,000 compounds, 2% hits | AID 686971, 2013
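Knockdown cells (IDH1KD HT-1080) received compounds 2 h after plating at 750 cells/well and were kept 48 h at 37 °C in 5% FBS RPMI. A CellTiter-Glo luminescence read gave % activity for curve fitting.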
HT1080NT lethal = qHTS for induction of synthetic lethality in tumor cells producing 2HG: qHTS for the HT-1080-NT fibrosarcoma cell line | AID 686970, 2013 | 360,000 compounds, 1.6% hits | HT-1080-NT fibrosarcoma viability, CellTiter-Glo ATP luminescence, 48 h | Potency, µM (doses to about 46.1 µM), actives largely listed as cytotoxic;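 note: NT is the 2HG producing partner of a matched IDH1 knockdown line; nearly all actives have a fitted effect of over 55% in size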
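750 cells/well, RPMI + 5% FBS; 2 h settle, compound pin-transfer, 48 h at 37 degrees C. CellTiter-Glo 10 min RT, luminescence. Normalized to DMSO and media-only wells.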
Large screens that a line does not name were inactive. An excerpt weighted towards active compounds, which were near 19% of everything screened. Unless noted, calls come from the whole dose curve; as a rule, active = well fitted curve in the direction sought with a large enough effect; inconclusive = small, poorly fitted or top-dose-only effect, or another doubt; inactive = no such curve, though single readings can be large; an effect the other way counts as inactive or inconclusive.

O=C(CCNC(=O)c1ccc([N+](=O)[O-])cc1)Oc1ccc(F)c(F)c1	none
Cc1ccc(Cn2c(SCc3ccc(C(=O)N4CCCCC4)cc3)nc3ccncc32)cc1	TDP1 cell noCPT 8.2µM, DT40 TDP1 CPT 18.4µM (no result: IL-1B inflam inh, HT1080 IDH1KD tx, HT1080NT lethal)
C/C(=N\Nc1nc(Cl)c(Cl)cc1Cl)c1ccc(S(=O)(=O)NCc2ccco2)cc1	TDP1 cell noCPT 21µM, DT40 TDP1 CPT inconclusive
CCCn1c(-c2ccc(S(=O)(=O)N3CCOCC3)cc2)csc1=Nc1ccc(OCC)cc1	TDP1 cell noCPT 2.9µM, DT40 TDP1 CPT 4.1µM (no result: IL-1B inflam inh, HT1080 IDH1KD tx, HT1080NT lethal)
Cc1occc1C(=O)N1CCCC(N2CCN(c3cccc(C(F)(F)F)c3)CC2)C1 (configuration not stated)	TDP1 cell noCPT 13µM, DT40 TDP1 CPT 21µM
C/C(=N/OC(=O)c1ccc(C)cc1)c1ccc(N2C(=O)C3CCCCC3C2=O)cc1 (configuration not stated)	TDP1 cell noCPT 16µM, DT40 TDP1 CPT inconclusive
COc1ccc(OC)c(N(CC(=O)Nc2cccnc2)S(=O)(=O)c2ccc(OC)c(OC)c2)c1	TDP1 cell noCPT inconclusive, DT40 TDP1 CPT inconclusive
CC(C)Sc1nnc(NC(=O)c2ccc3c(c2)OCO3)s1	HT1080 IDH1KD tx inconclusive
C[C@@H]1CN([C@@H](C)CO)C(=O)c2cc(Br)cnc2O[C@H]1CN(C)C(=O)c1ccc2c(c1)OCO2	none
Cc1ccc(C)c(C(=O)COC(=O)Cn2c(C)csc2=O)c1	none
COc1ccc(OC)c(CCNC(=O)CCCn2c(=O)c3cccn3c3ccccc32)c1	TDP1 cell noCPT 21µM, DT40 TDP1 CPT 18µM (no result: IL-1B inflam inh, HT1080 IDH1KD tx, HT1080NT lethal)
COCCCNC(=O)c1cc(C(=O)c2c(-c3c(Cl)cccc3Cl)noc2C)c[nH]1	TDP1 cell noCPT 23.1µM, DT40 TDP1 CPT 23.1µM, HT1080 IDH1KD tx inconclusive, HT1080NT lethal inconclusive
O=C(NCc1ccc2c(c1)CCN2C(=O)c1ccc(F)cc1)c1ccc(Br)o1	TDP1 cell noCPT 4.1µM, DT40 TDP1 CPT 5.2µM (no result: IL-1B inflam inh, HT1080 IDH1KD tx, HT1080NT lethal)
COC(=O)c1nn(-c2ccccc2)c(=O)cc1Oc1ccccc1	none
CCn1cnc2sc(-c3ccccc3)cc2c1=O	none
CCn1cc(C(=O)N(C)c2cc(C)ccc2C)c2cc(OC)c(OC)cc2c1=O	TDP1 cell noCPT 21µM, DT40 TDP1 CPT 26µM (no result: IL-1B inflam inh, HT1080 IDH1KD tx, HT1080NT lethal)
Cc1ccc(NC(=O)C2CCN(C(=O)c3ccco3)CC2)cc1C	none
O=C(CCC(=O)N1CCOc2ccc(Cl)cc21)NCCCN1CCC(Cc2ccccc2)CC1	TDP1 cell noCPT 18µM, DT40 TDP1 CPT inconclusive
CCC1CCCCN1CCCNC(=O)c1ccc2c(c1)N(Cc1ccc(F)cc1)C(=O)c1ccccc1S2=O (configuration not stated)	TDP1 cell noCPT inconclusive, IL-1B inflam inh -58, DT40 TDP1 CPT inconclusive, HT1080 IDH1KD tx 23µM, HT1080NT lethal 21µM
Cc1[nH]n(-c2ccccc2)c(=O)c1C=NCCc1ccccc1	none
O=C(Nc1ccccc1C(=O)N1CCCC1)c1ncoc1-c1cccc(Cl)c1	TDP1 cell noCPT inconclusive, DT40 TDP1 CPT inconclusive
CCC1(c2ccc(F)cc2)NC(=O)N(CC(=O)Nc2cccnc2Cl)C1=O (configuration not stated)	none
Cc1nnc(N2CCCCC2)c2ccccc12	TDP1 cell noCPT inconclusive
O=C(CCC(=O)N1CCOc2ccccc21)NCCCN1CCOCC1	none
O=C(Nc1nnc([C@@H]2C[C@H](O)[C@@H](CO)O2)s1)Nc1ccccc1F	HT1080 IDH1KD tx inconclusive
CC1CCCN(CCCNC(=O)c2ccc3c(c2)N(Cc2ccc(F)cc2)C(=O)c2ccccc2S3=O)C1 (configuration not stated)	TDP1 cell noCPT inconclusive, IL-1B inflam inh -58, DT40 TDP1 CPT 16µM, HT1080 IDH1KD tx inconclusive, HT1080NT lethal inconclusive
CC[C@]12CCCN3CCc4c(n(c5ccccc45)C(=O)C1)[C@H]32	TDP1 cell noCPT 9.4µM, DT40 TDP1 CPT 11µM (no result: IL-1B inflam inh, HT1080 IDH1KD tx, HT1080NT lethal)
Cn1c(N)c(C(=O)CSc2nnc(-c3c[nH]c4ccccc34)n2C2CC2)c(=O)[nH]c1=O	none
COc1ccc(N2CCN(C(=O)CSc3nc4ccccc4nc3Cc3ccc(Cl)cc3)CC2)cc1	TDP1 cell noCPT inconclusive, DT40 TDP1 CPT 20.6µM (no result: IL-1B inflam inh, HT1080 IDH1KD tx, HT1080NT lethal)
O=C(Nc1ccccc1F)Nc1ccc([N+](=O)[O-])cc1Cl	TDP1 cell noCPT inconclusive, IL-1B inflam inh inconclusive, DT40 TDP1 CPT inconclusive
Nc1cc(Cl)ccc1C(=O)OCC(=O)NCC1CCCO1 (configuration not stated)	none
COc1ccc(Nc2ncc(C(=O)N3CCN(c4cccc(Cl)c4)CC3)c3ccccc23)cc1	TDP1 cell noCPT 4.6µM, DT40 TDP1 CPT 15µM (no result: IL-1B inflam inh, HT1080 IDH1KD tx, HT1080NT lethal)
COc1cc(C(=O)Nc2nc3c(s2)Cc2c(Br)ccc(OC)c2-3)cc(OC)c1OC	TDP1 cell noCPT 15µM, DT40 TDP1 CPT 15µM (no result: IL-1B inflam inh, HT1080 IDH1KD tx, HT1080NT lethal)
CN(CC(=O)Nc1ccccc1Cl)C(=O)c1ccc(N2C(=O)CCC2=O)cc1	none
COc1ccc(CCNC(=O)Cn2c(=O)n(-c3ccc(F)cc3F)c(=O)c3sccc32)cc1OC	TDP1 cell noCPT inconclusive, DT40 TDP1 CPT inconclusive
O=C(NCCNC1CCC(c2ccccc2)CC1)c1ccc(F)cc1 (configuration not stated)	TDP1 cell noCPT inconclusive, IL-1B inflam inh -70, DT40 TDP1 CPT inconclusive, HT1080 IDH1KD tx inconclusive, HT1080NT lethal 21µM
Cc1cc(OCc2cc(C(=O)N(Cc3nccn3C)C(C)C)no2)cc(C)c1Cl	TDP1 cell noCPT 6.5µM, IL-1B inflam inh inconclusive, DT40 TDP1 CPT 16µM, HT1080 IDH1KD tx inconclusive, HT1080NT lethal inconclusive
COc1ccccc1C1CCN(Cc2cccc([N+](=O)[O-])c2)CC1	TDP1 cell noCPT inconclusive, DT40 TDP1 CPT inconclusive
O=C(c1cc(-n2cnnc2)ccc1Cl)N1CCN(c2nc(-c3ccccc3)cs2)CC1	TDP1 cell noCPT 23.1µM, IL-1B inflam inh -89.5, DT40 TDP1 CPT 16.4µM, HT1080 IDH1KD tx inconclusive, HT1080NT lethal inconclusive
O=C(O)C(C1CCCCC1)C1(O)CCCC1 (configuration not stated)	none
Cc1ccc2nc(NC(=O)CSc3nccn3Cc3ccc(Cl)cc3)sc2c1	none (no result: IL-1B inflam inh, HT1080 IDH1KD tx, HT1080NT lethal)
CCCCN(C)S(=O)(=O)c1ccc(C(=O)Nc2nnc(-c3ccco3)o2)cc1	TDP1 cell noCPT 6.51µM, DT40 TDP1 CPT 7.31µM, HT1080 IDH1KD tx inconclusive
CC(=O)N[C@@H](Cc1c[nH]c2ccccc12)C(=O)OCc1cc(C(F)(F)F)cc(C(F)(F)F)c1	HT1080 IDH1KD tx inconclusive

Compound activity: PubChem, National Center for Advancing Translational Sciences (NCATS)
